A selection: hits, their analogues and other compounds. The true share with any hit is near 3.1%.
Nrf2 block – blocks Nrf2 signaling. AID 504444. Potency, µM (series often up to 46 µM), inactives show at the top dose activity change, negative = inhibition, hits mostly inhibitors. A549 ARE-Fluc reporter, luciferase luminescence, 18-24 h. 2.1% of 360,000 active; note: % is set by controls: 0 for no effect and ±100 for the full control effect; nearly all actives have a fitted effect of over 60% in size
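In this cell-based qHTS, ARE-driven firefly luciferase in A549 cells reports Nrf2 activity; the luminescent signal after BugLite lysis is the measured value, with a prior CellTiter-Fluor read for cell health.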
TrxR1 inh – blocks rat thioredoxin reductase 1; O89049; recombinant rTrxR1, NADPH fluorescence consumption, selenite substrate; Potency, µM (titrated, usually from 114 µM), without a hit: top-dose activity change, negative = inhibition, hits mostly inhibitors; 1% of 390,000 active; note: % is set by controls: 0 for no effect and ±100 for the full control effect; nearly all actives have a fitted effect of over 65% in size
Target sequence (O89049 whole entry, looked up): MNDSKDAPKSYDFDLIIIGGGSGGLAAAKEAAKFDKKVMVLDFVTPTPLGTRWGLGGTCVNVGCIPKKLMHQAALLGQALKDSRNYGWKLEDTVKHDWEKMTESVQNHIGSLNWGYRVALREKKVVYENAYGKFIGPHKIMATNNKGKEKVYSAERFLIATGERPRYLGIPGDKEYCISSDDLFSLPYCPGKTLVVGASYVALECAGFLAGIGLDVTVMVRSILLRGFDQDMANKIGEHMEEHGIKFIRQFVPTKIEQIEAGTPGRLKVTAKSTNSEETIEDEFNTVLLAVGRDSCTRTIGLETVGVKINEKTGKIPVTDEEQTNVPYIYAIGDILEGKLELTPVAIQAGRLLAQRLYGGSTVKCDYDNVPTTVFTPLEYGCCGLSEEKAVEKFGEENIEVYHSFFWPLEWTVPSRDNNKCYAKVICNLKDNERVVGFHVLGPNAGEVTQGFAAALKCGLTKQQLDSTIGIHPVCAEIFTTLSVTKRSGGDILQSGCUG
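Rat TrxR1 (90 nM in the dispensed reagent) was pre-reduced with 400 uM NADPH for 5 min at room temperature, then incubated with compound for 15 min. After 400 uM selenite was added, NADPH fluorescence (Ex 340/Em 450 nm) was followed for 8 min.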
TrxR1 substrate – is turned over as a substrate by rat TrxR1; O89049; purified TrxR1 substrate turnover, NADPH consumption readout; Potency, µM (series often up to 114 µM), for the others: at the top dose activity change, negative = substrate turnover; 0.01% of 390,000 active; note: % is set by controls: 0 for no effect and ±100 for the full control effect; nearly all actives have a fitted effect of over 50% in size
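Rat TrxR1, dispensed at 90 nM, was prereduced with 400 uM NADPH (final) for 5 min at ~22 deg C, then incubated with compound 15 min before 400 uM selenite. A first-read NADPH fluorescence drop versus no-compound background flagged substrates.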
A549 tox – A549 cytotoxicity, counter-screen for Nrf2 inhibitors; AID 504648; Potency, µM (series often up to 46 µM), inactives show at the highest dose activity change, negative = cytotoxicity, usual class: inhibitors; 0.16% of 390,000 active; A549 ARE-Fluc cells, CellTiter-Fluor viability, 18-24 h; note: % is set by controls: 0 for no effect and ±100 for the full control effect
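A549 ARE-Fluc cells in 5% FBS OPTI-MEM, 5000 cells/well, rested 2 h then exposed to compounds in concentration-response for 18-24 h at 37 °C. Viability by CellTiter-Fluor fluorescence (Ex 405/Em 525) after 30 min; luciferase luminescence (BugLite, 15 min, RT) read afterwards.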
IDH1 R132H inh – inhibitors of human mutant IDH1 R132H; Potency, µM (doses to about 76.6 µM), for inactives: at the highest dose activity change, negative = inhibition, most hits filed as inhibitors; AID 602179; IDH1-R132H enzyme, NADPH consumption, diaphorase/resazurin fluorescence; 0.093% of 390,000 active; O75874; note: % is set by controls: 0 for no effect and ±100 for the full control effect; nearly all actives have a fitted effect of over 65% in size
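IDH1-R132H (0.5 ug/mL dispensed) in pH 7.5 Tris buffer was preincubated 30 min with compound, then given a substrate mix of 0.016 mM NADPH and 2 mM alpha-KG for 80 min at room temperature; remaining NADPH was read by diaphorase/resazurin fluorescence.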
Mito fusion yeast – mitochondrial division inhibition or fusion activation; S. cerevisiae fusion-defective mutant growth rescue, CellTiterGlo 48 h; Potency, µM (top dose mostly 46.1 µM), for the others: at the highest dose growth rescue (activation), most hits filed as activators; 0.23% of 320,000 active; note: % of control where 0% means no effect; nearly all actives have a fitted effect of over 45% in size
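Temperature-sensitive fusion-defective S. cerevisiae (e.g. fzo1-1, mgm1-5) were grown with compound in YPEG medium (3% ethanol, 3% glycerol) for 48 hours at 37C. Growth rescue was measured as viability by CellTiterGlo luminescence after 10 minutes at ambient.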
Numbers without * were called inactive; ! = repeats disagree; [ ] = another dose, or the depositor's remark. Calls come from the whole dose curve; as a rule, active = well fitted curve in the direction sought with a large enough effect; inconclusive = small, poorly fitted or top-dose-only effect, or another doubt; inactive = no such curve, though single readings can be large; an effect the other way counts as inactive or inconclusive. Potency is the fitted concentration of half-maximal effect.

What do the screens show for `CC(C)C(C(=O)O)N1C(=O)/C(=C/c2cccn2C)SC1=S` (stereo not drawn)?
Nrf2 block: inconclusive; TrxR1 inh: 9.5%[57.1 µM]; TrxR1 substrate: -24.2%; A549 tox: -7.1%; IDH1 R132H inh: 5.0%; Mito fusion yeast: 1.8%

How did COc1cccc(NC(=O)CSc2nnc(-c3ccco3)c(-c3ccco3)n2)c1 do in these assays?
Nrf2 block: -14.5%; TrxR1 inh: 7.08µM*; TrxR1 substrate: -4.9%; A549 tox: -7.0%; IDH1 R132H inh: 4.8%; Mito fusion yeast: 5.8%

What do the screens show for `CCc1ccc(S(=O)(=O)c2cn(C)c3cc(N4CCCCC4C)c(F)cc3c2=O)cc1` (stereo not drawn)?
Nrf2 block: inconclusive; TrxR1 inh: 24.7%; TrxR1 substrate: 36.6%; A549 tox: 10.7%; IDH1 R132H inh: -9.1%

Results for O=C(Nc1ccncc1)c1cncc(Br)c1 ?
Nrf2 block: -22.3%; TrxR1 inh: -2.2%; TrxR1 substrate: -1.8%; A549 tox: -3.6%; IDH1 R132H inh: 3.1%; Mito fusion yeast: 13.6%

What do the screens show for `O=c1cc(N2CCN(c3ccccc3)CC2)[nH]c(=O)n1C1CCCCC1`?
Nrf2 block: -6.1%; TrxR1 inh: 22.1%; TrxR1 substrate: 0.2%; A549 tox: inconclusive; IDH1 R132H inh: -3.5%; Mito fusion yeast: 0.1%

Results for O=C(Nc1cccc(NC(=O)c2cncc(Br)c2)c1)c1cncc(Br)c1 ?
Nrf2 block: 8.2µM*; TrxR1 inh: 8.6%[57.1 µM]; TrxR1 substrate: 7.9%[57.1 µM]; A549 tox: 1.8%; IDH1 R132H inh: 1.4%; Mito fusion yeast: 2.2%

How did CCCC(c1nnnn1C(C)(C)C)N1CCN(c2ccccc2)CC1 (stereo not drawn) do in these assays?
Nrf2 block: -2.2%; TrxR1 inh: 26.9%[11.4 µM]; TrxR1 substrate: 11.9%[11.4 µM]; A549 tox: -1.2%; IDH1 R132H inh: 6.7%; Mito fusion yeast: 10µM*

Results for CCN(CC)CCn1nc2c3c(cccc3c1=O)-c1ccccc1-2 ?
Nrf2 block: inconclusive; TrxR1 inh: 15.2%; TrxR1 substrate: 13.3%; A549 tox: 13µM*; IDH1 R132H inh: 7.6%; Mito fusion yeast: -12.7%

Results for COc1ccc(NC(=O)c2oc3c(c2C)-c2nn(Cc4ccccc4Cl)cc2CC3)cc1OC ?
Nrf2 block: 25.9%; TrxR1 inh: 36.6%[11.4 µM]; TrxR1 substrate: 8.0%[11.4 µM]; A549 tox: -1.1%; IDH1 R132H inh: -6.4%

Results for OC1(c2cccc(C(F)(F)F)c2)CCN(c2ncnc3c2[nH]c2ccc(F)cc23)CC1 ?
Nrf2 block: 11.6µM*; TrxR1 inh: 15.1%; TrxR1 substrate: 22.6%; A549 tox: 20.6µM*; IDH1 R132H inh: 6.8%; Mito fusion yeast: -36.1%

What do the screens show for `CCc1ccc(-n2cc(-c3ccc(F)cc3)[n+]3c2SCCC3)cc1`?
Nrf2 block: inconclusive; TrxR1 inh: 9.9%[57.1 µM]; TrxR1 substrate: 3.4%[57.1 µM]; A549 tox: 1.8%; IDH1 R132H inh: -3.8%; Mito fusion yeast: -11.7%

Results for Cc1ccc(C(=O)NCc2cccnc2)cc1S(=O)(=O)N1CCCCCC1 ?
Nrf2 block: 8.2µM*; TrxR1 inh: 10.6%; TrxR1 substrate: 2.6%; A549 tox: -4.3%; IDH1 R132H inh: 2.1%; Mito fusion yeast: 0.3%

Results for O=C(CCC1N=C2c3ccccc3N=C(SCc3ccc(F)cc3)N2C1=O)NC1CCCCC1 (stereo not drawn) ?
TrxR1 inh: 6.6%[57.1 µM]; TrxR1 substrate: 8.7%[57.1 µM]; A549 tox: inconclusive; IDH1 R132H inh: 3.0%

What do the screens show for `Cc1ccnc(NC(c2ccsc2)c2ccc3ccc(C)nc3c2O)c1` (stereo not drawn)?
Nrf2 block: 8.3%; TrxR1 inh: 3.55µM*; TrxR1 substrate: 6.3%; A549 tox: 5.3%; IDH1 R132H inh: 1.0%; Mito fusion yeast: 2.8%

How did CN(C)c1ccc2nc3c(=O)[nH]c(=O)nc-3n(CC(O)C(O)C(O)CO)c2c1 (stereo not drawn) do in these assays?
Nrf2 block: inconclusive; TrxR1 inh: 4.4%[2.29 µM]; TrxR1 substrate: -0.2%[57.1 µM]; A549 tox: 10.3µM*; IDH1 R132H inh: -3.1%; Mito fusion yeast: -16.7%

Results for CC(C)(C)OC(=O)Cc1nnc(-c2cc3ccccc3[nH]2)s1 ?
Nrf2 block: inconclusive; A549 tox: -1.2%

What do the screens show for `COc1ccc2[nH]c3c(N4CCc5ccccc5C4)ncnc3c2c1`?
Nrf2 block: 16.4µM*; TrxR1 inh: 13.3%[57.1 µM]; TrxR1 substrate: 23.4%[57.1 µM]; A549 tox: 18.4µM*; IDH1 R132H inh: 1.5%; Mito fusion yeast: 1.0%

How did COc1cccc(C2C=C(c3ccc(OC)cc3OC)Nc3nnnn32)c1 (stereo not drawn) do in these assays?
Nrf2 block: 18.4µM*; TrxR1 inh: 44.7µM*; TrxR1 substrate: 3.1%; A549 tox: inconclusive; IDH1 R132H inh: 6.3%; Mito fusion yeast: -0.2%

Results for CCOC(=O)c1nc(Nc2ccccc2C)c2ccccc2n1 ?
Nrf2 block: inconclusive; TrxR1 inh: -13.6%; TrxR1 substrate: -8.6%; A549 tox: 3.3%; IDH1 R132H inh: -7.1%; Mito fusion yeast: -6.4%

How did CC(=O)Nc1ccc(OCC(O)Cn2c(C)nc3ccccc32)cc1 (stereo not drawn) do in these assays?
Nrf2 block: -15.8%; TrxR1 inh: -1.7%; TrxR1 substrate: 0.4%; A549 tox: 4.5%; IDH1 R132H inh: -3.8%; Mito fusion yeast: 0.2%

Results for COc1ccc(C(C#N)N2N=C(C)CC2(C)C)cc1OC (stereo not drawn) ?
Nrf2 block: inconclusive; TrxR1 inh: 39.8µM*; TrxR1 substrate: 0.0%; A549 tox: -4.2%; IDH1 R132H inh: 0.2%; Mito fusion yeast: -0.3%

Results for Cc1ccc(OC(=O)COc2ccccc2C)cc1 ?
Nrf2 block: 1.1%; TrxR1 inh: 26.3%; TrxR1 substrate: 10.9%; A549 tox: 0.5%; IDH1 R132H inh: 5.0%; Mito fusion yeast: -6.1%

Results for N#C/C(=C\c1coc2ccccc2c1=O)C(N)=S ?
Nrf2 block: 23.8%; TrxR1 inh: -24.9%[57.1 µM]; TrxR1 substrate: -7.5%[57.1 µM]; A549 tox: -0.1%; IDH1 R132H inh: 4.4%; Mito fusion yeast: -3.9%

What do the screens show for `COc1ccc(Br)cc1CNC(=O)CCSCc1ccc(Cl)cc1`?
TrxR1 inh: 15.9%[57.1 µM]; TrxR1 substrate: 8.6%[57.1 µM]; A549 tox: 5.1%; IDH1 R132H inh: 8.6%

Results for O=[N+]([O-])c1ccccc1C1Nc2cccc3cccc(c23)N1 ?
Nrf2 block: -10.7%; TrxR1 inh: 79.4µM*; TrxR1 substrate: -4.3%; A549 tox: -11.4%; IDH1 R132H inh: 5.1%; Mito fusion yeast: 4.2%

Results for Cc1ccccc1C(=O)NC(=S)Nc1ccccc1C(=O)O ?
Nrf2 block: -11.4%; TrxR1 inh: 1.5%[57.1 µM]; TrxR1 substrate: 1.0%[57.1 µM]; A549 tox: -0.4%; IDH1 R132H inh: 5.3%; Mito fusion yeast: 11.7%

High-throughput results as filed in PubChem.
